# Measured values from ChEMBL document CHEMBL2218924, “A broad activity screen in support of a chemogenomic map for kinase signalling research and drug discovery” (Biochem J, 2013).
# Assays:
# [1] = biological target: Protein kinase C eta type (Homo sapiens) (UniProt P24723); details: at 10 µM
# [2] = biological target: Protein kinase C theta type (Homo sapiens) (UniProt Q04759); details: at 1 µM
# [3] = biological target: Protein kinase C theta type (Homo sapiens) (UniProt Q04759); details: at 10 µM
# [4] = biological target: T1, cGMP-dependent protein kinase 1 (Homo sapiens) (UniProt Q13976); details: at 1 µM
# T1 sequence (whole entry): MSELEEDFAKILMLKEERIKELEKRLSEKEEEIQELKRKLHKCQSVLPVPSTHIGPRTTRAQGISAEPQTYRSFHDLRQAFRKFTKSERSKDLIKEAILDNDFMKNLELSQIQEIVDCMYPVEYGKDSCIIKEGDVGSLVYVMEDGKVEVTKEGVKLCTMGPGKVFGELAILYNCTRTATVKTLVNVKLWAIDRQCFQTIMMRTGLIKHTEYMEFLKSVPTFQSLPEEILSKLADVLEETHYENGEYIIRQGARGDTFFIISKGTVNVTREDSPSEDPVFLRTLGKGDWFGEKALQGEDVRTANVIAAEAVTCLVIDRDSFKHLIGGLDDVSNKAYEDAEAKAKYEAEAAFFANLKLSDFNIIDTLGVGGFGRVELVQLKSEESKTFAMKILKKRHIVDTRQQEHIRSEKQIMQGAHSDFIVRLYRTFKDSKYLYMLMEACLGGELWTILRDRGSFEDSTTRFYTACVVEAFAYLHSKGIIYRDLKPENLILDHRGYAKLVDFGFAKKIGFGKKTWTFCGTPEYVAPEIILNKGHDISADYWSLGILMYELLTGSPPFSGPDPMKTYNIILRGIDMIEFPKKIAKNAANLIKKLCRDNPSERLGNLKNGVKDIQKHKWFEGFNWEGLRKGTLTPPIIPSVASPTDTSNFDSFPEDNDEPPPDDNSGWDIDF
# [5] = biological target: T1, cGMP-dependent protein kinase 1 (Homo sapiens); details: at 10 µM
# [6] = biological target: Serine/threonine-protein kinase N2 (Homo sapiens) (UniProt Q16513); details: at 1 µM
# [7] = biological target: Serine/threonine-protein kinase N2 (Homo sapiens) (UniProt Q16513); details: at 10 µM
# [8] = biological target: Protein kinase C eta type (Homo sapiens) (UniProt P24723); details: at 1 µM
# [9] = biological target: T2, Serine/threonine-protein kinase D1 (Homo sapiens) (UniProt Q15139); details: at 1 µM
# T2 sequence (whole entry): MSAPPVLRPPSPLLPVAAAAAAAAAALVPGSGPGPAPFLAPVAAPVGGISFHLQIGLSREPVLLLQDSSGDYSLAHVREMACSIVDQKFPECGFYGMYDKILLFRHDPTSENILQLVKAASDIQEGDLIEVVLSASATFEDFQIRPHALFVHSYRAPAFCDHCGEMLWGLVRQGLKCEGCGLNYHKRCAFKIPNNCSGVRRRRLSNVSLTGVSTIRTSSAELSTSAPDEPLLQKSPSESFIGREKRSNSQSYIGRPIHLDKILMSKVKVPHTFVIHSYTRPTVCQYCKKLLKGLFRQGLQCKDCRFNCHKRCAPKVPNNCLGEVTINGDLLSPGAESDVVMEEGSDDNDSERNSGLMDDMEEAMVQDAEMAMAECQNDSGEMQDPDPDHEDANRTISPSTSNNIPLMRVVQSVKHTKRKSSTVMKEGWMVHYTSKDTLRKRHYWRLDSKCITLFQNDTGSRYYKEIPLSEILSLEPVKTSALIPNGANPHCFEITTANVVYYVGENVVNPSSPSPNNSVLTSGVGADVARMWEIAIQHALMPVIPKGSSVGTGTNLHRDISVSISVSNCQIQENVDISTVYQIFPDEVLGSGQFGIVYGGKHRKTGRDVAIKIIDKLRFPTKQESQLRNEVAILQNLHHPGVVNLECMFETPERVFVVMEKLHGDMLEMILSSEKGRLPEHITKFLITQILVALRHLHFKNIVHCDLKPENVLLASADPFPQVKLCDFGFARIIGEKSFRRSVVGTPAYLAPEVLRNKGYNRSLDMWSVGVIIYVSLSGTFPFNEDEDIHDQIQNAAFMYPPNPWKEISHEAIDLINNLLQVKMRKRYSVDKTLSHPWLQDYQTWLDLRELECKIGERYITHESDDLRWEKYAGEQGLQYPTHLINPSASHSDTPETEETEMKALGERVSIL
# [10] = biological target: T2, Serine/threonine-protein kinase D1 (Homo sapiens); details: at 10 µM
# [11] = biological target: Tyrosine-protein kinase FRK (Homo sapiens) (UniProt P42685); details: at 1 µM
# [12] = biological target: Tyrosine-protein kinase FRK (Homo sapiens) (UniProt P42685); details: at 10 µM
# [13] = biological target: T3, MAP kinase-activated protein kinase 5 (Homo sapiens) (UniProt Q8IW41); details: at 1 µM
# T3 sequence (whole entry): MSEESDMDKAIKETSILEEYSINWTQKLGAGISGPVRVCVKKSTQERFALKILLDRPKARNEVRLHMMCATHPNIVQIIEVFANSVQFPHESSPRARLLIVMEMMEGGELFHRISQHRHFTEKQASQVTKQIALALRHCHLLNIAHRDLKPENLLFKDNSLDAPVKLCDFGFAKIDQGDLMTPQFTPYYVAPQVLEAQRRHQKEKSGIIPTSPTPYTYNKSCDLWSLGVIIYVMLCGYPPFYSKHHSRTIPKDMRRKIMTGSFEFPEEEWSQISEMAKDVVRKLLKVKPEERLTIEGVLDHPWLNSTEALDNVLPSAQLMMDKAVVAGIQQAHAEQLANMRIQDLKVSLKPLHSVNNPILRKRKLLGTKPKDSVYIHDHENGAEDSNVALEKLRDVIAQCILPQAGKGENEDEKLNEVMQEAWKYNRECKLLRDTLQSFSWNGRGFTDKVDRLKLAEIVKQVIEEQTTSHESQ
# [14] = biological target: T3, MAP kinase-activated protein kinase 5 (Homo sapiens); details: at 10 µM
# [15] = biological target: T4, Protein kinase C iota type (Homo sapiens) (UniProt P41743); details: at 1 µM
# T4 sequence (whole entry): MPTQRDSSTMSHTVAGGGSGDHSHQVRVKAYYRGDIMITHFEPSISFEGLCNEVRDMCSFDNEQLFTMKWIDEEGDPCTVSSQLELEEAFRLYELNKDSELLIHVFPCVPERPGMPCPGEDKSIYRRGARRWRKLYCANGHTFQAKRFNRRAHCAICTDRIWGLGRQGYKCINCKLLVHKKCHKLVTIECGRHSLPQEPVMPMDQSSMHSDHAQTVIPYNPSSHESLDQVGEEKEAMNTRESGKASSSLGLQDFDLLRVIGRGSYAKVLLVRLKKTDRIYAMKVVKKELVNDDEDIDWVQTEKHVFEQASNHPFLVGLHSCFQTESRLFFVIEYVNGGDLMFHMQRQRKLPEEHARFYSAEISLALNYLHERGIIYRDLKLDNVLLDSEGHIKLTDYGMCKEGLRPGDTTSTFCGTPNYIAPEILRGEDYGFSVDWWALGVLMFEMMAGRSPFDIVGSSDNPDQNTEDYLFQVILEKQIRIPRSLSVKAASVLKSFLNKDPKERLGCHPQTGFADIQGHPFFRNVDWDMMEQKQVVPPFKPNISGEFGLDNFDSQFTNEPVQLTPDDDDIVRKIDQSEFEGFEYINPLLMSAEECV
# [16] = biological target: T1, cGMP-dependent protein kinase 1 (Homo sapiens); details: at 10 µM; remark: listed apart in the source
# [17] = biological target: T1, cGMP-dependent protein kinase 1 (Homo sapiens); details: at 1 µM; remark: listed apart in the source
# Sequence of Protein kinase C eta type (Homo sapiens) (P24723 whole entry): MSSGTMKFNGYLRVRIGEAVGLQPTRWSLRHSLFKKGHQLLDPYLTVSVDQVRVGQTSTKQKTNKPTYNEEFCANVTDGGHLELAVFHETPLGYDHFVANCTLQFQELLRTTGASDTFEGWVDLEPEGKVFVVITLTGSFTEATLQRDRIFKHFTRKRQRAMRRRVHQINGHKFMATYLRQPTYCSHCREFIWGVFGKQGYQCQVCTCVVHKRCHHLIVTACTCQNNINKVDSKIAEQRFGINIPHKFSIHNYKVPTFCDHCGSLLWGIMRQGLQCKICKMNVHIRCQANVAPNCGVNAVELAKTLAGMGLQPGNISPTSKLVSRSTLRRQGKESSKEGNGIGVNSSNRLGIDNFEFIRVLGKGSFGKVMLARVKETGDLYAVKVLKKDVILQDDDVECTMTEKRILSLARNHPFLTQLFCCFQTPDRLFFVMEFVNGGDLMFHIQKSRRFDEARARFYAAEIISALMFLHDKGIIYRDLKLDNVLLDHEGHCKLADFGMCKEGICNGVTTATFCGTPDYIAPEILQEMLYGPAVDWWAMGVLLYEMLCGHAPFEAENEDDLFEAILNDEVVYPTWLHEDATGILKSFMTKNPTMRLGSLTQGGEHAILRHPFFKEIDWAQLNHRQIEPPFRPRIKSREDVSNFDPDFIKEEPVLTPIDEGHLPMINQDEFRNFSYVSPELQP
# Sequence of Protein kinase C theta type (Homo sapiens) (Q04759 whole entry, looked up): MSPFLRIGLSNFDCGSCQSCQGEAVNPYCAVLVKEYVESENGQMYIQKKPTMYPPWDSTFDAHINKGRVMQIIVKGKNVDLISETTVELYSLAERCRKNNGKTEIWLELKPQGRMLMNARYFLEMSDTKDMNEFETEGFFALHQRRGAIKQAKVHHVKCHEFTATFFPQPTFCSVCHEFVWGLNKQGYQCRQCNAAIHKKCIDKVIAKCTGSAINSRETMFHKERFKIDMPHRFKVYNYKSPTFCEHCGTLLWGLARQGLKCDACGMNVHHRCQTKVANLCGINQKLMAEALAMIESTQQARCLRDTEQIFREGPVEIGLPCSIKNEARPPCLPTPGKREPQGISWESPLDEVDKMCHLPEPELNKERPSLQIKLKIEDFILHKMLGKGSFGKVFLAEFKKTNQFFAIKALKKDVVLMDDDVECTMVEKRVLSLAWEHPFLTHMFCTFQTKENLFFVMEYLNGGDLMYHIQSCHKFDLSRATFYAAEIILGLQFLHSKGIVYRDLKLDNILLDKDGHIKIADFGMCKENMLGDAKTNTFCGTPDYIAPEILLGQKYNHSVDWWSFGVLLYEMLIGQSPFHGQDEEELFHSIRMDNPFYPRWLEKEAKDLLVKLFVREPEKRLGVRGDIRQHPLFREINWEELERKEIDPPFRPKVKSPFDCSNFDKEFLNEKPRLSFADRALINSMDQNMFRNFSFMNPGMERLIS
# Sequence of Tyrosine-protein kinase FRK (Homo sapiens) (P42685 whole entry): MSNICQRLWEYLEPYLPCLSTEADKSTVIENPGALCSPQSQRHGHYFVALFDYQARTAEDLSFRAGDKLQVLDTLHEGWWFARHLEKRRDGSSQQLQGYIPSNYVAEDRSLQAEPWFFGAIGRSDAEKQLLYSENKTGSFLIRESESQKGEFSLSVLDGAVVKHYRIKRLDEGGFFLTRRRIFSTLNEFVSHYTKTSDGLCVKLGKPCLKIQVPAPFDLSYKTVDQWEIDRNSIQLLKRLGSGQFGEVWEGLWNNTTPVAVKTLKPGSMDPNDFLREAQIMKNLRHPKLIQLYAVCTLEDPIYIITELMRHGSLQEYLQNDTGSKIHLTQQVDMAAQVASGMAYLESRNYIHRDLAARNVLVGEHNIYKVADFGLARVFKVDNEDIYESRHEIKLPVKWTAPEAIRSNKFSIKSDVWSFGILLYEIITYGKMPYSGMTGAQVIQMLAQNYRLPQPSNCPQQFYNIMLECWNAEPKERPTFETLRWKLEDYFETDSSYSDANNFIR
# Sequence of Serine/threonine-protein kinase N2 (Homo sapiens) (Q16513 whole entry, looked up): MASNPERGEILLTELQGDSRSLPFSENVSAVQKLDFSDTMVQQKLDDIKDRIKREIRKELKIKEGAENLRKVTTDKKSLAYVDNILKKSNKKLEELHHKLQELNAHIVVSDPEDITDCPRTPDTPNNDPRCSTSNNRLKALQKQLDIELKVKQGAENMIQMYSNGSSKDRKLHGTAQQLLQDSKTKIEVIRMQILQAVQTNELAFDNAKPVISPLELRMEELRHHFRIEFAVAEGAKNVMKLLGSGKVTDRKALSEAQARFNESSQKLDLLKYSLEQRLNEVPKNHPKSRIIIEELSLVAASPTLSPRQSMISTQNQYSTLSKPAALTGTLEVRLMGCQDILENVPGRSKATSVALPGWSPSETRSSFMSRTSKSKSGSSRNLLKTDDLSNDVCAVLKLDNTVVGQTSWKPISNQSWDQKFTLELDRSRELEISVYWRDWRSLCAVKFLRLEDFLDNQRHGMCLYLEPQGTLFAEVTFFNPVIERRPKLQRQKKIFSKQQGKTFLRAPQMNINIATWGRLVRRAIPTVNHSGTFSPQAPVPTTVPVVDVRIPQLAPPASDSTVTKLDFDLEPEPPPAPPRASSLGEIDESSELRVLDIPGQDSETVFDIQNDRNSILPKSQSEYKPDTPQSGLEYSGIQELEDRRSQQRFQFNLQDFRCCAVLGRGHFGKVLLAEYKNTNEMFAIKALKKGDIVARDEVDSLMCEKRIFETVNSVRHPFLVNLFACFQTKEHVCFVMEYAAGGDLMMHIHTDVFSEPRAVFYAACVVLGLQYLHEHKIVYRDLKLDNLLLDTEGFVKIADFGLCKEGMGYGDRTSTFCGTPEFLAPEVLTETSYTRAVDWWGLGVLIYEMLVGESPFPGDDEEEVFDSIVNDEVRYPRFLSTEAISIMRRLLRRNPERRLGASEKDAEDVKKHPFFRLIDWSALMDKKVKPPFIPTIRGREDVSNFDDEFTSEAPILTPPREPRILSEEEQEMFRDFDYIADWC
structure (smiles),measurement,setting,value
O=C1NC(=O)C(c2cn(CCCO)c3ncccc23)=C1c1cnccn1,residual activity,[1],87%
same,residual activity,[2],97%
same,residual activity,[3],77%
same,residual activity,[4],98%
same,residual activity,[5],74%
same,residual activity,[6],100%
same,residual activity,[7],87%
Cn1c2ccccc2c2c3c(c4c5ccccc5n(CCC#N)c4c21)CNC3=O,residual activity,[8],72%
same,residual activity,[1],60%
same,residual activity,[9],5%
same,residual activity,[10],12%
same,residual activity,[6],11%
same,residual activity,[7],10%
same,residual activity,[11],42%
same,residual activity,[12],33%
O=C1Cc2c([nH]c3ccc([N+](=O)[O-])cc23)-c2ccccc2N1,residual activity,[13],80%
same,residual activity,[14],81%
same,residual activity,[11],67%
same,residual activity,[12],46%
CCCCc1c(-c2ccc(OC)cc2)[nH]c2nccnc12,residual activity,[2],90%
same,residual activity,[3],83%
same,residual activity,[15],112% (inactive)
same,residual activity,[9],121%
same,residual activity,[10],84%
same,residual activity,[16],116%
same,residual activity,[4],107%
same,residual activity,[13],73%
same,residual activity,[14],108%
same,residual activity,[6],88%
same,residual activity,[7],76%
same,residual activity,[11],60%
same,residual activity,[12],51%
O=C(Nc1nc2ccccc2n1CCN1CCOCC1)c1cccc([N+](=O)[O-])c1,residual activity,[17],100%
same,residual activity,[16],101%
same,residual activity,[4],83%
same,residual activity,[5],88%
same,residual activity,[6],78%
same,residual activity,[7],115%
O=C(c1cc2cc(O)ccc2[nH]1)c1cc2cc(O)ccc2[nH]1,residual activity,[1],77%
same,residual activity,[2],83%
same,residual activity,[3],67%
same,residual activity,[9],80%
same,residual activity,[10],23%
same,residual activity,[13],71%
same,residual activity,[14],40%
same,residual activity,[6],72%
same,residual activity,[7],39%
same,residual activity,[11],37%
same,residual activity,[12],7%
